Measured values: PMC7862700, “An all-to-all approach to the identification of sequence-specific readers for epigenetic DNA modifications on cytosine”

Experiments:
Experiment in all cases: DAPPL (digital affinity profiling via proximity ligation, sequencing); 10 mM Tris-HCl pH 7.5, 50 mM NaCl, 1 mM DTT, 4% glycerol, room temperature, 30 min; GST-TFs on glutathione beads, 16-mer random dsDNA library, 0.1% formaldehyde crosslink after washing; high values mean tight binding
Settings in all cases: protein: recombinant; tags: N-terminal GST; dsDNA, one strand shown
[1] = biological target: T1, FLI1 (Homo sapiens, UniProt Q01543 1-452)
T1 sequence: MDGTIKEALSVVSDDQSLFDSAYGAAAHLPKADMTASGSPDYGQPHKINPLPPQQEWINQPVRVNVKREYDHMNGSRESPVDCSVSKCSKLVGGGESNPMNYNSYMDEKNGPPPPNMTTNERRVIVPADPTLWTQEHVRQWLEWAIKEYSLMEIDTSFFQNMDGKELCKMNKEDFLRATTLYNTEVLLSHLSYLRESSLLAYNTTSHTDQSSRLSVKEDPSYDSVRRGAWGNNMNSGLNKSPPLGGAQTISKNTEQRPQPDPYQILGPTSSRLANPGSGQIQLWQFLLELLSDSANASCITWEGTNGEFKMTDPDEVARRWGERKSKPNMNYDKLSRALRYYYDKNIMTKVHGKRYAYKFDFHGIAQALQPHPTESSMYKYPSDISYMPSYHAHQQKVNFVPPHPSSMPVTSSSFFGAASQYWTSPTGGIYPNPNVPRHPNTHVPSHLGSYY
Outline: (§1)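 GST fusions of human transcription factors were expressed in yeast and captured with glutathione beads. Once given DNA barcodes and pooled alongside a tag-only sample, they were incubated for 30 min at room temperature with 200 nmole of a random double-stranded 16-mer DNA library in Tris/NaCl/DTT/glycerol buffer, then washed, crosslinked (0.1% formaldehyde), proximity-ligated, PCR-amplified and sequenced on an Illumina NextSeq500. The binding signal of each hexamer is its read frequency for a factor divided by its frequency for the tag-only sample.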

[2] = biological target: T2, ELK1 (Homo sapiens, UniProt P19419 1-428)
T2 sequence: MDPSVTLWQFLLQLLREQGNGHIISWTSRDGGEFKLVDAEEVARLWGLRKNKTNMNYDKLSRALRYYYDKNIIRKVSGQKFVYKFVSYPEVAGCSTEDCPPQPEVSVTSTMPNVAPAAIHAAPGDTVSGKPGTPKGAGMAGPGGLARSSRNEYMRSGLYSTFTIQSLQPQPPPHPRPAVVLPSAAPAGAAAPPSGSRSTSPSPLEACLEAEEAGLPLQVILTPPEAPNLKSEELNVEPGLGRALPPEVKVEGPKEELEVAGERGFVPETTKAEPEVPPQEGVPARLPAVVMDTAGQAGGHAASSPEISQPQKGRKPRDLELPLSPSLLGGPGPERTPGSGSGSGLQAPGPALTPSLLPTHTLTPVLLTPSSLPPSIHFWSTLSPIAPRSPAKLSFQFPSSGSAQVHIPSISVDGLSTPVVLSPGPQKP
Outline: as §1

[3] = biological target: T3, GABPA (Homo sapiens, UniProt Q06546 1-454)
T3 sequence: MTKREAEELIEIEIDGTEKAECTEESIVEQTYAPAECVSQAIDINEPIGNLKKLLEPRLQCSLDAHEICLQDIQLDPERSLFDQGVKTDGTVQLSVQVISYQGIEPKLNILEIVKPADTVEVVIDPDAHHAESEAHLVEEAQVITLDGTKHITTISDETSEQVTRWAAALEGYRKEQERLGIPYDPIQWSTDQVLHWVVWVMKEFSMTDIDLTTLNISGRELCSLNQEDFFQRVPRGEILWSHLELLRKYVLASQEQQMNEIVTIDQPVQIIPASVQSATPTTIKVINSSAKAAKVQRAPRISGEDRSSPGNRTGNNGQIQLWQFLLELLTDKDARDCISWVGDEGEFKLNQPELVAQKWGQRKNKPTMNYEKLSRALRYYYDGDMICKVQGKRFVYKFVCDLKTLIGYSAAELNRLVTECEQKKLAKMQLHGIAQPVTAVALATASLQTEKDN
Outline: as §1

[4] = biological target: T4, ERG (Homo sapiens, UniProt P11308 1-479)
T4 sequence: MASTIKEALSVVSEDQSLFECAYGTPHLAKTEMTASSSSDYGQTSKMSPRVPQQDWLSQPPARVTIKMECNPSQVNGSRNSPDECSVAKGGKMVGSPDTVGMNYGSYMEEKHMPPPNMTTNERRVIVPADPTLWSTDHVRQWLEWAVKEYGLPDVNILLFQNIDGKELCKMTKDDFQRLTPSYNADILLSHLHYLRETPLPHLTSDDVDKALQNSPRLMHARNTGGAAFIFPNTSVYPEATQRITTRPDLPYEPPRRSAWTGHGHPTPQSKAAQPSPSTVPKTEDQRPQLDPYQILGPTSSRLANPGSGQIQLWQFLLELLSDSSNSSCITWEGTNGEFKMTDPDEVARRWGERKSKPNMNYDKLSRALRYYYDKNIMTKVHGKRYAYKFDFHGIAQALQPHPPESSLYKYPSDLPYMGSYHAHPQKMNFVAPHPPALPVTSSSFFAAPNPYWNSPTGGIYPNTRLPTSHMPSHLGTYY
Outline: as §1

[5] = biological target: ELF1 (Homo sapiens, UniProt P32519 1-619)
Outline: as §1

[6] = biological target: T5, EHF (Homo sapiens, UniProt Q9NZC4 1-300)
T5 sequence: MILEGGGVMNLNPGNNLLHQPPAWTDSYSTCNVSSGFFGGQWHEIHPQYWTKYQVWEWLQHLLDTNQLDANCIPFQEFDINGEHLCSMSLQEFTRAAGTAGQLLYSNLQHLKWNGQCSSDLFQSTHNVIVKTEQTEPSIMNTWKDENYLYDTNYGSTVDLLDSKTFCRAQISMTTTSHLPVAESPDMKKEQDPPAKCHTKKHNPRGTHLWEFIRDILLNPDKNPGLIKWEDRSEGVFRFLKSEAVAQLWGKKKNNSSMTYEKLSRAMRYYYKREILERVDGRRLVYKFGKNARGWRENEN
Outline: as §1

[7] = biological target: SPI1 (Homo sapiens, UniProt P17947 1-270)
Outline: as §1

[8] = biological target: SPIB (Homo sapiens, UniProt Q01892 1-262)
Outline: as §1

[9] = biological target: T6, ELK3 (Homo sapiens, UniProt P41970 1-407)
T6 sequence: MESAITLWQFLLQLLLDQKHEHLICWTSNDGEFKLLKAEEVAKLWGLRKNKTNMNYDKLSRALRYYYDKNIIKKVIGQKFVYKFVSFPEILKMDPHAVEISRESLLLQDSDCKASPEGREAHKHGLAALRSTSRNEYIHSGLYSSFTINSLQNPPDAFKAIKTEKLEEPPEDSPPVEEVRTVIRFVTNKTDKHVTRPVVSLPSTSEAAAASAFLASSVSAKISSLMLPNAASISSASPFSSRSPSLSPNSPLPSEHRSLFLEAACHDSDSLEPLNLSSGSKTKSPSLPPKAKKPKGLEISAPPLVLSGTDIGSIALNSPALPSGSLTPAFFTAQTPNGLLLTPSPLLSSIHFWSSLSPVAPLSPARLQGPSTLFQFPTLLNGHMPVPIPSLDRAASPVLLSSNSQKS
Outline: as §1

Sequence of SPIB (Q01892 whole entry): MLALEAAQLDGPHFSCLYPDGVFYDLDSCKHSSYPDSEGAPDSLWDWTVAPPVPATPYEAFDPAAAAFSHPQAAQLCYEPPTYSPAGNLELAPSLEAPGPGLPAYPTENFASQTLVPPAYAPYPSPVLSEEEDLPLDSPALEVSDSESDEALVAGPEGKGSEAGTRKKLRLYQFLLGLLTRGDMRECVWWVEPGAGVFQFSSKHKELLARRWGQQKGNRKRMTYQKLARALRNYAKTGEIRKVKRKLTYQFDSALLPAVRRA
Sequence of ELF1 (P32519 whole entry): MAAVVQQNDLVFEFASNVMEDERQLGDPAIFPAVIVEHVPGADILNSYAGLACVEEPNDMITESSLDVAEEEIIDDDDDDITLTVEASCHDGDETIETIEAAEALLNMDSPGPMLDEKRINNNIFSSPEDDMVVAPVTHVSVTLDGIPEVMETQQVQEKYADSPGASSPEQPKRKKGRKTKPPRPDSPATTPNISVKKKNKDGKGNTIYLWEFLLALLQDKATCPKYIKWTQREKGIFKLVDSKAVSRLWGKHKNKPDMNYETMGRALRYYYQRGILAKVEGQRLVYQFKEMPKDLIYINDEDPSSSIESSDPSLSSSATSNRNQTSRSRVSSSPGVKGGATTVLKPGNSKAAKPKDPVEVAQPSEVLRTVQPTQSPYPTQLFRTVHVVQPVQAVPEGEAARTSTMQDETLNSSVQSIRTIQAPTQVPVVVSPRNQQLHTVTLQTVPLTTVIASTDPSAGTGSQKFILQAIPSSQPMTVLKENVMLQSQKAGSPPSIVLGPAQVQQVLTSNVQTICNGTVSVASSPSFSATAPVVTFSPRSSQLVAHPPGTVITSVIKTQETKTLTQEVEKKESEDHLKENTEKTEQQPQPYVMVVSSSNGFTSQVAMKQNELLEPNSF

TAATCC
binding signal [1]: 1.29 fold enrichment (6-mer frequency, TF over GST control) | binding signal [2]: 1.26 fold enrichment (6-mer frequency, TF over GST control) | binding signal [3]: 1.25 fold enrichment (6-mer frequency, TF over GST control) | binding signal [4]: 1.34 fold enrichment (6-mer frequency, TF over GST control) | binding signal [5]: 1.15 fold enrichment (6-mer frequency, TF over GST control) | binding signal [6]: 1.25 fold enrichment (6-mer frequency, TF over GST control) | binding signal [7]: 1.29 fold enrichment (6-mer frequency, TF over GST control) | binding signal [8]: 1.28 fold enrichment (6-mer frequency, TF over GST control) | binding signal [9]: 1.35 fold enrichment (6-mer frequency, TF over GST control)
